PERK inh: blocks human PERK kinase | AID 1416 | inhibition, % at 5.6 µM | 220,000 tested, 0.17% active | CHO PERK-DD fusion, SEAP luminescence translation reporter | Q9NZJ5;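 active = inhibition above the mean inhibition of all tested compounds plus 3 SD, set separately per screening campaign, cut at about 2.9% in these data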;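 note: PERK kinase domain activated by AP20187 dimerizer at 100 nM; 0% = DMSO with dimerizer and 100% = rapamycin at 8.4 µM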
Autophagy mod: autophagy modulation, high-content screen. 190,000 tested, 0.98% active. calls only at 10 µM (by protocol). MEF GFP-LC3 puncta imaging; test concentration mostly 10 µM;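 active = percentage of spot-positive cells more than 3 SD above its plate mean, without a fluorescence outlier flag or 80% toxicity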;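 note: spot-positive cell cutoff set from DMSO-treated cells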
eIF4E-4G inh: eIF4E/eIF4G interaction inhibition in translation initiation; P63073+Q04637; TR-FRET eIF4E-eIF4GI(517-606) binding, 2 h; inhibition, % at 21.7 µM; 220,000 tested, 0.37% active;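 active = inhibition above about 30%, limit read from the data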;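 note: 0% = full FRET control wells and 100% = background wells lacking eIF4GI fragment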
Target sequence (P63073 whole entry, looked up, the tested form may be a part): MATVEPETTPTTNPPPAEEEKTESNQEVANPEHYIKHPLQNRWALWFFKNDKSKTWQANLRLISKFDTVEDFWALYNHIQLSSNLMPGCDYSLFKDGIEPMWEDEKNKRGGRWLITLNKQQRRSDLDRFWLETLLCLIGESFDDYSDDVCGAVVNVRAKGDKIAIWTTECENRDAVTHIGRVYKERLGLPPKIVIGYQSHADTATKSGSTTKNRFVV
Target sequence (Q04637 whole entry, looked up, the tested form may be a part): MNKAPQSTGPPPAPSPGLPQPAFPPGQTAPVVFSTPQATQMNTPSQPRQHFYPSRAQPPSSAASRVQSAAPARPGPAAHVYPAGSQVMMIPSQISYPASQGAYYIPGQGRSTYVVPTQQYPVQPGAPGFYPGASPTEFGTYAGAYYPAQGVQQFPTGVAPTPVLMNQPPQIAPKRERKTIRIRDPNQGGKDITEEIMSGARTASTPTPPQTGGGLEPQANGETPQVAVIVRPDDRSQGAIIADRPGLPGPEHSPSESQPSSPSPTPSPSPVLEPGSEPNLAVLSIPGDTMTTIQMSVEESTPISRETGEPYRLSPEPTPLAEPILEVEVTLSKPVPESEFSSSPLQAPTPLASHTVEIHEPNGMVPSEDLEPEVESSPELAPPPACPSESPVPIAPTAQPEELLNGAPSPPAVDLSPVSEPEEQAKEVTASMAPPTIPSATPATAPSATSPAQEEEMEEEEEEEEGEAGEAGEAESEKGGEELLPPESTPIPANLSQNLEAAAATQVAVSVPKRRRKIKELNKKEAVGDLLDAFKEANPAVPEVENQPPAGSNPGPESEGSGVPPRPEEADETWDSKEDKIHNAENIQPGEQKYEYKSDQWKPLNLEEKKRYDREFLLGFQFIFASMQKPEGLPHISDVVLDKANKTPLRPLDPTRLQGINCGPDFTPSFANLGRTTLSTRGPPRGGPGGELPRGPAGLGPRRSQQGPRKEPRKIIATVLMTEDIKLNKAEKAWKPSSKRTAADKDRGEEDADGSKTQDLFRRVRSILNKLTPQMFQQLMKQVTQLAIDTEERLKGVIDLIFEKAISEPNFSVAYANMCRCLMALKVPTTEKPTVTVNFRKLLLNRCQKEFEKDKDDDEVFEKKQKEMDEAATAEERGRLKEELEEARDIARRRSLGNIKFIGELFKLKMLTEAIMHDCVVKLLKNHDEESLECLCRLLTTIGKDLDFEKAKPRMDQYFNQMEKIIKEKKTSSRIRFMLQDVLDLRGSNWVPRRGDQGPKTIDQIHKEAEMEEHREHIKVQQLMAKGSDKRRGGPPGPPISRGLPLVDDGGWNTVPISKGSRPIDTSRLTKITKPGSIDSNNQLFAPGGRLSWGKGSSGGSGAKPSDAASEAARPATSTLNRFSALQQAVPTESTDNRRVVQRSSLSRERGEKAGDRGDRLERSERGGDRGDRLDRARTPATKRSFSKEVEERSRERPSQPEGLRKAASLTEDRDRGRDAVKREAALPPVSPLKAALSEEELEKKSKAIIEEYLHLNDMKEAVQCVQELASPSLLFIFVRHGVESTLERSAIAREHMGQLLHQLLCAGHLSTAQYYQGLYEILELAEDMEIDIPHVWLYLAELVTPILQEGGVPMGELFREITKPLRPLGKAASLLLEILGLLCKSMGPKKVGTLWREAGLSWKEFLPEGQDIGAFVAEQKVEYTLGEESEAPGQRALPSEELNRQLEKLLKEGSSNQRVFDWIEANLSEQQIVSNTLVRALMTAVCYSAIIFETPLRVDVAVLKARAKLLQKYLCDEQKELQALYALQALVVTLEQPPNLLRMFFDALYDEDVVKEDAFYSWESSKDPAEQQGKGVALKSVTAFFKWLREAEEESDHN
INS promoter inh: TRM-6 insulin promoter activity inhibition. TRM-6 cells (human fetal islet line), insulin promoter-eGFP reporter, imaging; reporter expression induced with tamoxifen. inhibition, % at 2 µM. 130,000 tested, 0.9% active;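 active = inhibition above the mean plus 3 SD, with well images judged a real hit on visual review, cut at about 60% in these data, passing the limit was not always enough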
Insulin prom up: MIN6 insulin promoter up-regulation | MIN6 insulin promoter-GFP reporter, high-content imaging; stronger effect = higher value | z-score at 5 µM | 190,000 tested, 0.3% active | AID 1625;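 active = z-score above 3 at 5 µM with at least 500 cells counted in the well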
Numbers without * were called inactive; [ ] = remark or other dose. Sampled rows, rich in hits. Any-hit rate of the full collection: about 2%.

O=c1c2c(-c3ccccc3)csc2nc2c3ccccc3c(NCCN3CCOCC3)nn12 was read as PERK inh 0, Autophagy mod active, eIF4E-4G inh 26, INS promoter inh -191 and Insulin prom up -2.6.
Screening Cc1ccc(S(=O)(=O)C2(C(=O)NCc3ccccc3Cl)CC2)cc1 returned PERK inh -1, eIF4E-4G inh 4 and Insulin prom up 0.72.
For CC(=O)c1ccc(N=c2scc(C)n2C(C)C)cc1 the results were PERK inh 1, Autophagy mod inactive, eIF4E-4G inh 0 and Insulin prom up -0.2.
Screening COc1cccc(CN2CCNC(=O)C2CC(=O)NCCn2cccn2)c1OC (centres undefined) returned PERK inh 1, Autophagy mod inactive, eIF4E-4G inh -2 and INS promoter inh -43.
Screening O=C(O)CN1CCCCCC1=O returned PERK inh 1, Autophagy mod inactive, eIF4E-4G inh 2, INS promoter inh 0 and Insulin prom up -0.16.
Cc1ccc(C=Nc2ccccc2C(N)=O)cc1 was read as PERK inh -1, Autophagy mod active, eIF4E-4G inh 6, INS promoter inh 10 and Insulin prom up 0.24.
Screening COc1ccc(-n2c(N3CCN(C)CC3)nc3sc4c(c3c2=O)CCCCC4)cc1 returned PERK inh -1, Autophagy mod active and eIF4E-4G inh -2.
Screening Cc1ccc(NC(=O)CN2C(=O)C3C4C=CC(C4)C3C2=O)cc1 (centres undefined) returned PERK inh 1, Autophagy mod active, eIF4E-4G inh 1 and Insulin prom up 0.61.
`COc1ccc2nc(-n3c(O)c(C4=c5ccccc5=NC4=O)[nH]c3=S)sc2c1` gave PERK inh 0, Autophagy mod inactive, eIF4E-4G inh 52*[fluorescence artefact?] and Insulin prom up -0.59.
CN(Cc1ccccc1)C(=O)CN(c1ccc(F)cc1)S(=O)(=O)c1ccc2c(c1)OCCO2 was read as PERK inh -1, Autophagy mod inactive, eIF4E-4G inh -5 and INS promoter inh 54.
Screening CCc1cc(=O)oc2cc3occ(C)c3cc12 returned PERK inh 1, Autophagy mod inactive, eIF4E-4G inh 19, INS promoter inh 13 and Insulin prom up 0.18.
For O=c1c(O)cccc2cc(O)c(O)c(O)c12 the results were PERK inh 0, eIF4E-4G inh 61* and Insulin prom up -0.28.
`CCN(CC)CCCn1c(=S)[nH]c2ncccc2c1=O` gave PERK inh 1, Autophagy mod inactive, eIF4E-4G inh -2, INS promoter inh 42 and Insulin prom up 0.8.
For CC(=O)C(C)Oc1ccc(Cc2ncc(C(F)(F)F)cc2Cl)cc1 (centres undefined) the results were PERK inh 1, Autophagy mod inactive, eIF4E-4G inh 1, INS promoter inh -16 and Insulin prom up -0.22.
For C(=C\c1ccco1)/c1nc2ccccc2[nH]1 the results were PERK inh 1, Autophagy mod inactive, eIF4E-4G inh 1 and Insulin prom up 0.14.
Screening Cc1ccc(S(=O)(=O)N(C)C)cc1NC(=O)COC(=O)c1ccc2c(c1)OCCO2 returned PERK inh 0, Autophagy mod inactive, eIF4E-4G inh 1 and Insulin prom up -0.62.
For CCOC(=O)Cn1c2ccc(F)cc2c2nc(C)sc21 the results were PERK inh 1, Autophagy mod inactive, eIF4E-4G inh -1, INS promoter inh 31 and Insulin prom up 3.7*.
O=C1N/C(=N/Nc2ccccc2)S/C1=C\c1ccccc1 was read as PERK inh 1, Autophagy mod inactive, eIF4E-4G inh -1 and Insulin prom up 3.2*.
`CC(=O)c1ccc(NC(=O)c2ccc3nc(-c4ccco4)c(-c4ccco4)nc3c2)cc1` gave PERK inh 0, Autophagy mod inactive, eIF4E-4G inh 47*[fluorescence artefact?], INS promoter inh 4 and Insulin prom up -1.2.
`Cc1ccc(OCCCCn2ccnc2)c(Cl)c1` gave PERK inh 1, Autophagy mod inactive, eIF4E-4G inh 0, INS promoter inh 73* and Insulin prom up 0.23.
CCOC(=O)N1CCN(C(=O)CCSCCc2ccncc2)CC1 was read as PERK inh 0, Autophagy mod inactive, eIF4E-4G inh 1, INS promoter inh 79* and Insulin prom up -1.1.
`O=C(O)CCCCCNC(=O)CCn1cnc2ccccc2c1=O` gave PERK inh 0, Autophagy mod inactive, eIF4E-4G inh 0, INS promoter inh -123 and Insulin prom up 0.28.
N#Cc1c(NCCN)nc(NCc2ccccc2)c2c1CCN(Cc1ccccc1)C2 was read as PERK inh -2, Autophagy mod active, INS promoter inh 14 and Insulin prom up -2.1.
For O=C(NC(=S)N1CCN(C/C=C/c2ccccc2)CC1)c1ccc(Cl)nc1 the results were PERK inh 0, eIF4E-4G inh 0 and Insulin prom up 0.08.
Screening CCN(CC)S(=O)(=O)c1ccc2nc(SC)sc2c1 returned PERK inh 0, Autophagy mod inactive, eIF4E-4G inh 1, INS promoter inh 79* and Insulin prom up -0.14.
`CC1CCC(C(C)C)C(OC(=O)Cn2c(-c3ccc(F)cc3)[n+](C)c3ccccc32)C1` (centres undefined) gave PERK inh 0, Autophagy mod inactive, eIF4E-4G inh 4, INS promoter inh -35 and Insulin prom up -1.9.
Cn1c(O)c(C2=c3ccccc3=NC2=O)[nH]c1=S was read as PERK inh 1, Autophagy mod inactive, eIF4E-4G inh -3, INS promoter inh -54 and Insulin prom up 0.07.
For COc1ccc(/C=C/C(=O)NC(=S)Nc2cc3oc4ccccc4c3cc2OC)cc1 the results were PERK inh 1, Autophagy mod inactive, eIF4E-4G inh 0, INS promoter inh 19 and Insulin prom up 0.08.
CC(C)(C)NC(=O)C(Cc1ccccc1)NS(=O)(=O)c1cccc2nsnc12 (centres undefined) was read as PERK inh 0, Autophagy mod active, eIF4E-4G inh 3, INS promoter inh -116 and Insulin prom up -1.1.
O=C(Nc1ccc(N2CCCC2)c(Cl)c1)c1ccco1 was read as PERK inh 0, Autophagy mod inactive, eIF4E-4G inh 0, INS promoter inh 0 and Insulin prom up 0.19.
For Cc1cccc2cc(C#N)c(SCc3nnc(-c4ccccc4[N+](=O)[O-])o3)nc12 the results were PERK inh 0, Autophagy mod active, eIF4E-4G inh -19, INS promoter inh -11 and Insulin prom up 0.3.
`COc1cc(/C=N/NC(=O)C2COc3ccccc3O2)ccc1O` (centres undefined) gave PERK inh 1, eIF4E-4G inh 2 and Insulin prom up 0.74.
CC1OC(OC2C(OC3C(O[C@H]4CC[C@]5(C)C6C=C[C@]78OC[C@@]9(CC[C@@H](C)[C@H](C)C97)[C@H](O)C[C@@]8(C)[C@]6(C)CC[C@H]5C4(C)C)OC(C)C(O)C3O)OC(CO)C(O)C2O)C(O)C(O)C1O (some centres undefined) was read as eIF4E-4G inh 56*.
COC(=O)C1=C(C)NC(=O)C1(Nc1ccc(Cl)cn1)C(F)(F)F (centres undefined) was read as PERK inh 1, Autophagy mod inactive, eIF4E-4G inh 35*[fluorescence artefact?], INS promoter inh 49 and Insulin prom up 0.16.
